# Measurements from PubChem BioAssay AID1345085 (National Center for Advancing Translational Sciences (NCATS), 2018).
# Results filed as inconclusive are left out. Calls of active or inactive are those of the source. Calls follow the shape of the dose curve; as a rule, active = well fitted cell-killing curve with a large enough effect; inconclusive = small, poorly fitted or top-dose-only effect, or effect the other way; inactive = no such curve, though single readings can be large or run the other way.
# Test system: Tov-21-G
# Experiment: Confirmatory qHTS for gynecologic anti-cancer compounds from libraries of approved drugs and bioactive compounds; also: nearly all actives have a fitted effect of over 55% in size
# Details: gynecologic cancer cell panel viability, ATPlite luminescence, 48 h; series mostly up to 57.7 µM; activity change, negative = viability loss: at the top concentration
# Procedure, shortened: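 Viability is measured as ATP-dependent luciferase light using ATPlite, read 15 min after reagent addition at room temperature. Compounds, in DMSO, span 57.5 uM down to 0.977 nM over 11 threefold steps for 48 h.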
# % is scaled to controls: 0 for no effect and ±100 for the full control effect; potency is read from the fitted curve at half-maximal effect.
SMILES,Potency,"activity change, negative = viability loss"
CCCC(Nc1nc(-c2ccc(NC(=O)NCC)c(OC)c2)ncc1C)c1cccnc1 (stereo unspecified),0.0306 µM (active),–
NC1(c2ccc(-c3nc4ccn5c(=O)[nH]nc5c4cc3-c3ccccc3)cc2)CCC1,–,-10.2% (inactive)
Cc1nc(NC(=O)N2CCCC2C(N)=O)sc1-c1ccnc(C(C)(C)C(F)(F)F)c1 (stereo unspecified),10.9 µM (active),–
OC[C@H]1O[C@@H](n2cnc3c(=S)nc[nH]c32)[C@H](O)[C@@H]1O,–,-22.2% (inactive)
CCN(CC)CCOc1ccc(/C(=C(\Cl)c2ccccc2)c2ccccc2)cc1,126 µM (active),–
CN(C)CCC(CSc1ccccc1)Nc1ccc(S(=O)(=O)NC(=O)c2ccc(N3CCN(Cc4ccccc4-c4ccc(Cl)cc4)CC3)cc2)cc1[N+](=O)[O-] (stereo unspecified),13.7 µM (active),–
Cc1ccc(C(=O)Nc2ccc(CN3CCN(C)CC3)c(C(F)(F)F)c2)cc1C#Cc1cnc2[nH]ncc2c1,0.0273 µM (active),–
CC[C@@]1(O)C(=O)OCc2c1cc1n(c2=O)Cc2c-1nc1ccccc1c2/C=N/OC(C)(C)C,0.611 µM (active),–
O=C(CCCCCCNC(=O)c1cnc(N(c2ccccc2)c2ccccc2)nc1)NO,21.7 µM (active),–
CCN1CCN(Cc2ccc(Nc3ncc(F)c(-c4cc(F)c5nc(C)n(C(C)C)c5c4)n3)nc2)CC1,2.73 µM (active),–
OCCNC1CCCc2c1[nH]c1ccc(-c3ccccc3)cc21 (stereo unspecified),27.3 µM (active),–
CC(Oc1cc(-n2cnc3ccc(CN4CCN(C)CC4)cc32)sc1C(N)=O)c1ccccc1C(F)(F)F (stereo unspecified),27.3 µM (active),–
C1CCC(C(CC2CCCCN2)C2CCCCC2)CC1 (stereo unspecified),12.2 µM (active),–
CN[C@@H](C)C(=O)N[C@H]1CN(C(=O)CC(C)C)CC[C@H]2CC[C@@H](C(=O)NC(c3ccccc3)c3ccccc3)N2C1=O,21.7 µM (active),–
Nc1ncn([C@@H]2O[C@H](CO)[C@@H](O)[C@H]2O)c(=O)n1,19.3 µM (active),–
Cc1c(NC(=O)OCC2COCCN2)cn2ncnc(Nc3ccc4c(cnn4Cc4cccc(F)c4)c3)c12 (stereo unspecified),3.06 µM (active),–

SMILES,Potency,"activity change, negative = viability loss"
C[C@]12CCC(=O)C=C1CC[C@@H]1[C@@H]2[C@@H](O)C[C@@]2(C)[C@H]1CC[C@]2(O)C(=O)CO,–,12% (inactive)
O=C1c2c(O)ccc(O)c2C(=O)c2c(NCCNCCO)ccc(NCCNCCO)c21,4.32 µM (active),–
Nc1ccccc1NC(=O)c1ccc(CNC(=O)OCc2cccnc2)cc1,7.69 µM (active),–
COc1cc(F)c(F)c(Nc2ccc(I)cc2F)c1NS(=O)(=O)C1(CC(O)CO)CC1 (stereo unspecified),13.7 µM (active),–
CNc1nc(Nc2ccc(C(=O)N3CCOCC3)cc2OC)ncc1Cl,–,-9.86% (inactive)
Cc1ccc(-n2[nH]c(C)c(N=Nc3cccc(-c4cccc(C(=O)O)c4)c3O)c2=O)cc1C,–,16.8% (inactive)
Cc1ccc(C(=O)Nc2cccc(C(F)(F)F)c2)cc1-c1ccc2nc(NCCN3CCOCC3)ncc2c1,4.85 µM (active),–
O=C1N(c2ccccc2)c2ccccc2C1(Cc1ccncc1)Cc1ccncc1,–,18.7% (inactive)
C#C[C@]1(O)CC[C@H]2[C@@H]3CCC4=CC(=O)CC[C@@H]4[C@H]3CC[C@@]21CC,–,12.4% (inactive)
CN(C)/N=N/c1nc[nH]c1C(N)=O,–,27.2% (inactive)
CC1=C(CO)C(=O)O[C@@H]([C@@H](C)[C@H]2CC[C@H]3[C@@H]4C[C@H]5O[C@]56[C@@H](O)C=CC(=O)[C@]6(C)[C@H]4CC[C@]23C)C1,3.35 µM (active),–
CC(=O)NCC(=O)N1C2CCC1c1cc(Nc3ncc(C(F)(F)F)c(NC4CCC4)n3)ccc12 (stereo unspecified),3.06 µM (active),–
CNC(=O)CN1CCC(Oc2cc3c(Nc4cccc(Cl)c4F)ncnc3cc2OC)CC1,7.69 µM (active),–
CC(C)CC(=O)Nc1n[nH]c2c1CN(C(=O)C1CCN(C)CC1)C2(C)C,3.85 µM (active),–
CCN(CC)CCNC(=O)c1c(C)[nH]c(/C=C2\C(=O)Nc3ccc(F)cc32)c1C,11.2 µM (active),–
